The target of the first assay is cAMP-dependent protein kinase catalytic subunit alpha (Homo sapiens) (UniProt P17612). The settings on record: at 10 µM.
One may read the residual activity as the signal under treatment as a percentage of the control signal. `Oc1cccc(-c2nc(N3CCOCC3)c3oc4ncccc4c3n2)c1`: the residual activity was determined as 85%.

Regarding `NC(=O)Nc1sc(-c2ccc(F)cc2)cc1C(N)=O`, the residual activity amounted to 82%.

As for `Cn1sc(=O)n(Cc2ccccc2)c1=O`, the residual activity amounted to 89%.

As to `Nc1ncnc2[nH]nc(Nc3ccc(F)cc3)c12`, the residual activity worked out at 77%.

Consider `N#C/C(=C\c1ccc(O)c(O)c1)C(=O)NCc1ccccc1`, for which the residual activity was 75%.

As for `O=C1Nc2ccc(Cl)cc2/C1=C/c1cc(Cl)c(O)c(Cl)c1`, the residual activity stood at 66%.

For the compound `COc1cc2c(cc1OC)-c1n[nH]c(Nc3cccc(F)c3)c1C2`, the residual activity came out at 98%.

As for `O=C(CCCc1ccc(-c2ccccc2F)cc1)Nc1ccc(O)cc1`, the residual activity was 128%.

As to `O=C1NC(=O)c2c1c1c3ccccc3[nH]c1n1cncc21`, the residual activity stood at 88%.

As to `CC(C)(C)n1nc(Cc2cccc3ccccc23)c2c(N)ncnc21`, the residual activity was 8%.

In the case of `CCCC(=O)Oc1ccc2[nH]c(C(=O)c3cc4ccccc4[nH]3)cc2c1`, the residual activity was 89%.

In the case of `Nc1ncnc2c1c(-c1ccc(Oc3ccccc3)cc1)cn2C1CCCC1`, the residual activity amounted to 88%.

For `NCCNc1ncc(C(N)=O)c(Nc2cccc(C(F)(F)F)c2)n1`, the residual activity amounted to 141%.

With `COc1cc2ncnc(Nc3cccc(Cl)c3)c2cc1OC`, the residual activity came to 101%.

Take `c1ccc(-c2cnc(Nc3ccc(OCCN4CCCC4)cc3)s2)cc1`: the residual activity was 133%.

For `O=C(c1ccccc1)c1ccc(N2CCOCC2)cc1O`, the residual activity worked out at 81%.

Regarding `COc1ccc2c(c1)c(C1=C(c3c[nH]c4ccccc34)C(=O)NC1=O)cn2CCCN(C)C`, the residual activity was 17%.

Turning to `O=C1NC(=O)C(c2c[nH]c3ccccc23)=C1c1c[nH]c2ccccc12`, the residual activity stood at 55%.

For the compound `COc1ccc(-c2cnc3c(-c4ccsc4)cnn3c2)cc1`, the residual activity was found to be 82%.

Consider `O=C(O)/C=C/c1cc(Br)c(Br)c(Br)c1Br`, for which the residual activity was found to be 71%.

In the next assay the target is RAC-gamma serine/threonine-protein kinase (Homo sapiens) (UniProt Q9Y243). The note with it: at 1 µM.
RAC-gamma serine/threonine-protein kinase (Homo sapiens), sequence (Q9Y243 whole entry): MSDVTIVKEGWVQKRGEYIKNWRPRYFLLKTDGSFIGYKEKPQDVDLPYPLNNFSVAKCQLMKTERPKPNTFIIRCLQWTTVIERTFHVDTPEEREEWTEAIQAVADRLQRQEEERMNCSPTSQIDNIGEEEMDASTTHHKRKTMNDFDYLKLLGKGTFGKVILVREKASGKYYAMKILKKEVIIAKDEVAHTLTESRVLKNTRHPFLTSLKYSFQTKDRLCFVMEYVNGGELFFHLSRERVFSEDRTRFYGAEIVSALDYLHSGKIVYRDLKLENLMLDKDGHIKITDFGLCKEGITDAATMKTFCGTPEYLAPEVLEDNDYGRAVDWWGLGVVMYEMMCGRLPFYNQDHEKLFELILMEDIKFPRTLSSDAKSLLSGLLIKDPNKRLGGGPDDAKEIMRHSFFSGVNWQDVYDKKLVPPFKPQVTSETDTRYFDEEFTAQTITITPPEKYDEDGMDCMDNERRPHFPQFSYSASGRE
As to `Oc1cccc(-c2nc(N3CCOCC3)c3oc4ncccc4c3n2)c1`, the residual activity turned out to be 95%.

Consider `NC(=O)Nc1sc(-c2ccc(F)cc2)cc1C(N)=O`, for which the residual activity amounted to 85%.

For `O=C1Cc2c([nH]c3ccc([N+](=O)[O-])cc23)-c2ccccc2N1`, the residual activity came out at 118%.

As for `Cn1sc(=O)n(Cc2ccccc2)c1=O`, the residual activity was found to be 85%.

Turning to `O=C1Nc2ccc(Cl)cc2/C1=C/c1cc(Cl)c(O)c(Cl)c1`, the residual activity is 96%.

Take `O=C(CCCc1ccc(-c2ccccc2F)cc1)Nc1ccc(O)cc1`: the residual activity came to 109%.

For the compound `CCCCc1c(-c2ccc(OC)cc2)[nH]c2nccnc12`, the residual activity came out at 119%.

Regarding `O=C1NC(=O)c2c1c1c3ccccc3[nH]c1n1cncc21`, the residual activity came out at 84%.

In the case of `CCN(CC)CCNC(=O)c1c(C)[nH]c(/C=C2\C(=O)Nc3ccc(Cl)cc32)c1C`, the residual activity came out at 79%.

Regarding `CC(C)(C)n1nc(Cc2cccc3ccccc23)c2c(N)ncnc21`, the residual activity came out at 92%.

With `CCCC(=O)Oc1ccc2[nH]c(C(=O)c3cc4ccccc4[nH]3)cc2c1`, the residual activity was 102%.

On to `Nc1ncnc2c1c(-c1ccc(Oc3ccccc3)cc1)cn2C1CCCC1`, for which the residual activity came out at 98%.

Regarding `COc1cc2nccc(Oc3ccc(NC(=S)NC(=O)c4ccccc4C)cc3)c2cc1OC`, the residual activity was 94%.

For the compound `COc1cc2ncnc(Nc3cccc(Cl)c3)c2cc1OC`, the residual activity came to 112%.

With `CN(C)S(=O)(=O)c1ccc2c(c1)/C(=C/c1cc3c([nH]1)CCCC3)C(=O)N2`, the residual activity came out at 92%.

On to `COc1ccc2c(c1)c(C1=C(c3c[nH]c4ccccc34)C(=O)NC1=O)cn2CCCN(C)C`, for which the residual activity was determined as 30%.

Regarding `CC(C)(C)c1nc2c3ccc(F)cc3c3c(=O)[nH]ccc3c2[nH]1`, the residual activity was 60%.

For `O=C1NC(=O)C(c2c[nH]c3ccccc23)=C1c1c[nH]c2ccccc12`, the residual activity amounted to 100%.

With `O=C(O)/C=C/c1cc(Br)c(Br)c(Br)c1Br`, the residual activity came out at 105%.

For a further assay the target is unchanged. The settings on record: at 10 µM.
For `Oc1cccc(-c2nc(N3CCOCC3)c3oc4ncccc4c3n2)c1`, the residual activity came to 95%.

In the case of `NC(=O)Nc1sc(-c2ccc(F)cc2)cc1C(N)=O`, the residual activity was 55%.

For the compound `Cn1sc(=O)n(Cc2ccccc2)c1=O`, the residual activity worked out at 84%.

With `Nc1ncnc2[nH]nc(Nc3ccc(F)cc3)c12`, the residual activity was determined as 71%.

Turning to `N#C/C(=C\c1ccc(O)c(O)c1)C(=O)NCc1ccccc1`, the residual activity was determined as 83%.

Turning to `O=C1Nc2ccc(Cl)cc2/C1=C/c1cc(Cl)c(O)c(Cl)c1`, the residual activity amounted to 80%.

Regarding `COc1cc2c(cc1OC)-c1n[nH]c(Nc3cccc(F)c3)c1C2`, the residual activity was 109%.

In the case of `O=C(CCCc1ccc(-c2ccccc2F)cc1)Nc1ccc(O)cc1`, the residual activity was found to be 87%.

For the compound `O=C1NC(=O)c2c1c1c3ccccc3[nH]c1n1cncc21`, the residual activity turned out to be 64%.

With `CCN(CC)CCNC(=O)c1c(C)[nH]c(/C=C2\C(=O)Nc3ccc(Cl)cc32)c1C`, the residual activity stood at 33%.

`CC(C)(C)n1nc(Cc2cccc3ccccc23)c2c(N)ncnc21`: the residual activity came to 44%.

In the case of `CCCC(=O)Oc1ccc2[nH]c(C(=O)c3cc4ccccc4[nH]3)cc2c1`, the residual activity amounted to 103%.

On to `Nc1ncnc2c1c(-c1ccc(Oc3ccccc3)cc1)cn2C1CCCC1`, for which the residual activity turned out to be 71%.

Turning to `COc1cc2nccc(Oc3ccc(NC(=S)NC(=O)c4ccccc4C)cc3)c2cc1OC`, the residual activity is 72%.

Regarding `NCCNc1ncc(C(N)=O)c(Nc2cccc(C(F)(F)F)c2)n1`, the residual activity came to 43%.

Consider `CN(C)S(=O)(=O)c1ccc2c(c1)/C(=C/c1cc3c([nH]1)CCCC3)C(=O)N2`, for which the residual activity turned out to be 88%.

Regarding `COc1ccc2c(c1)c(C1=C(c3c[nH]c4ccccc34)C(=O)NC1=O)cn2CCCN(C)C`, the residual activity was 9%.

Take `CC(C)(C)c1nc2c3ccc(F)cc3c3c(=O)[nH]ccc3c2[nH]1`: the residual activity amounted to 63%.

For `O=C1NC(=O)C(c2c[nH]c3ccccc23)=C1c1c[nH]c2ccccc12`, the residual activity is 36%.

As to `O=C(O)/C=C/c1cc(Br)c(Br)c(Br)c1Br`, the residual activity worked out at 61%.

In the case of `Nc1ncnc2c1cnn2-c1ccccc1`, the residual activity was found to be 73%.

Values taken from ChEMBL document CHEMBL2218924, “A broad activity screen in support of a chemogenomic map for kinase signalling research and drug discovery” (Biochem J, 2013).
